Only some compounds are listed: those with a hit (about 2.3% of all), similar ones and a draw of the others.
CHO-K1 Ca PAM = counter-screen for M1 PAMs: effect in parental CHO-K1 cells; ATP EC20, Fluo-8 calcium fluorescence; 0% at ATP EC20, 100% at ATP max; activation, % at 3 µM; 360,000 compounds, 0.02% hits; AID 602247;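 active means activation above the run cutoff, the mean activation of all test compounds plus 3 SD, cut at about 40% in these data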;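 further: peak over basal fluorescence ratio in a 140 s read after ATP addition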
CHO-K1 Ca antag = nonselective inhibitor or artifact in parental CHO-K1 cells. ATP-induced calcium, Fluo-8 fluorescence. inhibition, % at 3 µM. 360,000 compounds, 0.6% hits;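 active means inhibition above a per-plate cutoff, the plate's mean sample inhibition plus 3 SD, cut at about 24% in these data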
M1 PAM = positive allosteric modulators of human M1 muscarinic receptor. P11229. activation, % at 3 µM. CHO-K1 hM1, Fluo-8 calcium fluorescence, ACh EC20; 0% = ACh EC20, 100% = maximal ACh. 360,000 compounds, 0.088% hits; in the data active means activation above about 19%, passing the limit was not always enough
Target sequence (P11229 whole entry, looked up): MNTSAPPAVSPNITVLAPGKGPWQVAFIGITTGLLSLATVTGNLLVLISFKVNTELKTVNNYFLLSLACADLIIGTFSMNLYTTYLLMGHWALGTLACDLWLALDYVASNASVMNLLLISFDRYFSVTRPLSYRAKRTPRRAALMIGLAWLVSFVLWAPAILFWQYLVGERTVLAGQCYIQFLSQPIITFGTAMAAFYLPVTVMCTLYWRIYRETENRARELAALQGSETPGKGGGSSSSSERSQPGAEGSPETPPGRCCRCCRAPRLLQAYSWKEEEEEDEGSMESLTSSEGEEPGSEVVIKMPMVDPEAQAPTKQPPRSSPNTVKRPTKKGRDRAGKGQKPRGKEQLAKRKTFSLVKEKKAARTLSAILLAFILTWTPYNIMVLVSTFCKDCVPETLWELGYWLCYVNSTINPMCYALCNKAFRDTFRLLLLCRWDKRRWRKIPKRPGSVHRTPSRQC
CHO-K1 Ca ag = M1 agonist counterscreen hit in parental CHO-K1 cells. Fluo-8 calcium fluorescence; scaled to maximal ATP response, vehicle zero. activation, % at 3 µM. 360,000 compounds, 0.48% hits. AID 602248; in the data active means activation above about 15%;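 further: untransfected CHO-K1 host cells lacking M1 receptor as counterscreen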
M1 antag = human CHRM1 antagonism; CHO-K1 hM1, Fluo-8 calcium fluorescence, ACh EC80 antagonist; inhibition, % at 3 µM; 360,000 compounds, 1.3% hits; P11229;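 active means percent inhibition above its own plate's cutoff, namely the mean of that plate's compound wells plus 3 SD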;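 further: peak over basal fluorescence ratio during 140 s after agonist addition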
M1 ag = human M1 muscarinic receptor agonism; P11229; CHO-K1 hM1, Fluo-8 calcium fluorescence, agonist mode; 0% DMSO, 100% acetylcholine EC100; activation, % at 3 µM; 360,000 compounds, 0.33% hits;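 active means activation above the run's mean compound activation plus 3 SD, cut at about 16% in these data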;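 further: peak over basal fluorescence ratio within a 140 s kinetic read after compound addition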
A number is an active result; - = inactive; . = not tested or not shown.

SMILES	CHO-K1 Ca PAM	CHO-K1 Ca antag	M1 PAM	CHO-K1 Ca ag	M1 antag	M1 ag
CN1CCCC(OC(=O)CCCCC(=O)OC2CCCN(C)C2)C1 (stereo not drawn)	-	26	-	-	-	-
CCCCCCCCCC[n+]1cccc2c3ccccc3ccc21	-	40	-	18	82	-
Cc1ccc(NC(=O)CSc2ncnc3ccccc23)cc1S(=O)(=O)N1CCCCCC1	-	27	-	-	-	-
c1ccc(CN2CCN(c3ncccn3)CC2)cc1	-	-	-	-	-	-
COc1ccc(S(=O)(=O)N2CCN(C3CCN(Cc4ccccc4)CC3)CC2)cc1	-	-	-	-	52.7	-
FC(F)(F)c1cc(Cl)c2nc(-c3ccc(Cl)cc3)c(Cc3ccsc3)n2c1	-	31	.	-	.	.
CSc1ccccc1CNc1nc(NCC2CC2)nc2ccsc12	-	-	-	-	39.4	-
CCN(CC(=O)Nc1ccccc1C(F)(F)F)C(=O)c1ccc(-n2nc(C)c(CCC(=O)OC)c2C)cc1	-	-	-	-	-	-
O=C(Nc1cccc(S(=O)(=O)N2CCCC2)c1)c1cc(S(=O)(=O)N2CCOCC2)ccc1F	-	-	-	-	-	-
COc1ccc(F)cc1S(=O)(=O)NC1CC(C)(C)NC(C)(C)C1	-	27.7	-	-	-	-
COc1cccc(OCCCCN2CCCCC2)c1	-	-	-	-	-	-
CC(=O)Nc1ccc(OCC(=O)Nc2ccc(Cl)c(S(=O)(=O)N3CCOCC3)c2)cc1	-	-	-	-	37	-
NNC(=O)[C@H](Cc1ccccc1)NC(=O)Nc1ccc2c(c1)OCCO2	-	-	-	-	36.0	-
CCC(C)N(C(=O)COC(=O)c1ccc(N)c([N+](=O)[O-])c1)C1CCS(=O)(=O)C1 (stereo not drawn)	-	-	-	-	-	-
CCOC(=O)Cc1ccc(Nc2nc(NCCOC)nc3ccsc23)cc1	-	-	-	-	42.1	-
CS(=O)(=O)Nc1cccc(C2=NN(C(=O)CCCC(=O)O)C(c3cccs3)C2)c1 (stereo not drawn)	-	-	-	-	-	-
COc1ccc(C(=O)Nc2ccccc2C(=O)NCc2ccco2)cc1OC	-	-	-	-	20	-
Nn1cnc2c(c1=O)C1(CCCCC1)Cc1ccccc1-2	-	-	-	-	-	-
COc1ccc(C(CNc2ncnc3sc(C)c(C)c23)N(C)C)cc1 (stereo not drawn)	-	-	-	-	23	-
Clc1ccc(OCCN2CCN(c3ncnc4sccc34)CC2)cc1	-	34	-	-	25	-
CC1CCCCC12NC(=O)N(CC(=O)NCc1cccs1)C2=O (stereo not drawn)	-	25	-	-	-	-
CC(Sc1nc(N)cc(=O)[nH]1)C(=O)Nc1cccc(Cl)c1 (stereo not drawn)	-	-	-	-	-	-
CCOC(=O)[C@@H](NC(=O)CC[C@H]1O[C@@H](n2cc(C)c(=O)[nH]c2=O)C[C@@H]1O)C(C)C	-	-	-	-	-	-
OC1CCC(Nc2ccn3nc(-c4cccc(Cl)c4)cc3n2)CC1 (stereo not drawn)	-	-	-	-	-	-
Cc1cc(C)cc(OCCNC(=O)C2CCN(S(=O)(=O)c3ccccc3)CC2)c1	-	-	-	-	-	-
SMILES	CHO-K1 Ca PAM	CHO-K1 Ca antag	M1 PAM	CHO-K1 Ca ag	M1 antag	M1 ag
O=C(COc1ccccc1)NC(=S)Nc1cccc2cc(O)ccc12	-	-	-	-	-	19
Cn1c(SCC(=O)N2c3ccccc3Sc3ccc(Cl)cc32)nnc1-c1ccco1	-	-	-	-	-	-
CCOc1ccccc1C1C2C(=O)N(c3ccccc3)C(=O)C2ON1c1ccccc1 (stereo not drawn)	-	-	-	-	27.6	-
O=C(CSc1nnc2n1CCCN2)c1ccc([N+](=O)[O-])cc1	-	-	-	19	-	-
CC(NC(=O)c1ccco1)C(=O)N1CCN(C(c2ccccc2)c2ccccc2)CC1 (stereo not drawn)	-	-	-	-	-	-
CSC1=NSC2=NC(=O)/C(=C\c3ccc(OC(=O)c4ccco4)cc3)C(=N)N12	-	-	-	-	-	-
c1csc(CCNc2ncnc3sc4c(c23)CCC4)c1	-	-	-	-	33.0	-
O=C(NC1CCC(Oc2ccc(C(=O)O)cc2)CC1)NC12CC3CC(CC(C3)C1)C2 (stereo not drawn)	-	-	-	-	-	-
CC(Nc1nc(-c2cccnc2)nc2ccccc12)c1ccc(F)cc1 (stereo not drawn)	-	-	-	-	20.7	-
CC1CCCC(C)N1C(=O)/C=C/c1ccc(S(=O)(=O)N2CCOCC2)cc1 (stereo not drawn)	-	-	-	-	-	-
Cc1ccc(/C=C2\SC(=S)N(CCC(=O)NNC(=O)c3cccc(O)c3)C2=O)cc1	-	-	-	-	32	-
NC(=O)c1ccsc1NC(=O)COC(=O)/C=C/c1ccccc1	-	27.5	-	-	50.1	-
NS(=O)(=O)c1ccc(CNC(=O)C23CC4CC(CC(C4)C2)C3)cc1	-	28.5	-	-	-	-
Cc1cc([N+](=O)[O-])c2ccccc2c1NS(=O)(=O)c1ccccc1	-	-	-	-	-	-
O=C(c1ccc(Cl)c(S(=O)(=O)N2CCCCCC2)c1)N1CCCC1	-	-	-	-	-	-
O=C(O)C(SC(C(=O)O)c1ccccc1)c1ccccc1 (stereo not drawn)	-	-	-	-	-	-
CC(=O)c1ccc(NC(=O)Nc2ccc(Cl)cc2)cc1	-	-	-	17	-	-
CN(C)c1ccc(CC(=O)N2CCCC(c3cc(C(=O)Nc4ccc(C(C)(C)C)cc4)no3)C2)cc1 (stereo not drawn)	-	-	-	-	29	-
COc1ccc(C2c3c(-c4ccccc4O)n[nH]c3C(=O)N2Cc2ccco2)cc1OC (stereo not drawn)	-	-	-	-	-	-
S=C(Nc1ccc(Oc2ccccc2)cc1)NC1CCCCC1	-	-	-	-	-	-
CCN1CCN(c2ccc(NC(=O)CC3OC(=O)c4ccccc43)cc2C)CC1 (stereo not drawn)	-	-	-	-	-	-
CN1CCC(C2(O)c3ccccc3CCc3ccccc32)CC1	-	-	-	-	57	-
COc1ccc(S(=O)(=O)N2CCCCCC2)cc1NC(=O)CN1C(=O)CNC1=O	-	-	-	-	-	-
CCCC(CCC)C(=O)Nc1ccc2c(c1)N(C(=O)CN1CCN(C)CC1)c1ccccc1CC2	-	-	-	-	78	-
C=CCc1cccc(CNc2cnc3ccccc3c2)c1O	-	39	-	-	40	-
COc1ccc2c(COC(=O)CNS(=O)(=O)c3ccccc3)cc(=O)oc2c1	-	-	-	-	-	-

Screening results as filed in PubChem BioAssay.
